Reference: the supplement of paper PMC10981050
“And” between values parts separate entries of the source, which are not always exact repeats. Equal entries are not always repeated. Structures can show the parent of a compound that is named as a salt.

Key:
Experiment in all cases: cell viability relative to vehicle control; higher = less cytotoxic
Settings in all cases: 10 µM
K562 = system: K562
How it was run: (§1)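 CRISPR-edited mutant clones and isogenic wild-type clones from four leukaemia lines were screened against Selleck bioactive, kinase and epigenetic probe libraries, with identity-inconsistent compounds excluded. Each compound was acoustically dispensed at a single 10 µM dose into 384-well plates holding 2000 cells in 50 µL medium per well. After 48 h the supernatant was removed and CellTiter-Glo luminescence was read. Viability was expressed as percent of the on-plate vehicle control and analysed in Genedata Screener.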

MARIMO = system: MARIMO
How it was run: as §1

MOLM14 = system: MOLM14
How it was run: as §1

OCI-AML2 = system: OCI-AML2
How it was run: as §1

| Compound | cell viability (K562; SRSF2 genotype: SRSF2 P95H/wt) | cell viability (K562; SRSF2 genotype: SRSF2 wt/wt) [%] | cell viability (MARIMO; SRSF2 genotype: SRSF2 P95H/wt) [%] | cell viability (MARIMO; SRSF2 genotype: SRSF2 wt/wt) [%] | cell viability (MOLM14; SRSF2 genotype: SRSF2 P95H/wt) [%] | cell viability (MOLM14; SRSF2 genotype: SRSF2 wt/wt) [%] | cell viability (OCI-AML2; SRSF2 genotype: P95H/wt) [%] | cell viability (OCI-AML2; SRSF2 genotype: wt/wt) [%] |
| --- | --- | --- | --- | --- | --- | --- | --- | --- |
| CO/N=C(\C(=O)N[C@@H]1C(=O)N2C(C(=O)[O-])=C(C[n+]3cccc4c3CCC4)CS[C@H]12)c1csc(N)n1 [Cefpirome sulfate] | 100% and 107% | 106 | 94.2 | 108 | 103 | 103 | 101 | 104 |
| CC(=O)c1ccccc1 [Acetophenone] | 98.7% and 89.7% | 91.4 | 84.5 | 91.5 | 90.6 | 91.1 | 85.3 | 83.6 |
| CCc1c(Cl)c(O)c(Cl)c(O)c1C(=O)O[C@H]1[C@H](O)[C@H](OC)[C@H](OC/C2=C\C=C\C[C@H](O)/C(C)=C/[C@H](CC)[C@@H](O[C@@H]3OC(C)(C)[C@@H](OC(=O)C(C)C)[C@H](O)[C@@H]3O)/C(C)=C/C(C)=C/C[C@@H]([C@@H](C)O)OC2=O)O[C@@H]1C [Fidaxomicin] | 81.3% and 80.5% | 78.3 | 86.2 | 91.3 | 74.9 | 84.6 | 110 | 100 |
| CC[C@H]1OC(=O)[C@H](C)[C@@H](O[C@H]2C[C@@](C)(OC)[C@@H](O)[C@H](C)O2)[C@H](C)[C@@H](O[C@@H]2O[C@H](C)C[C@H](N(C)C)[C@H]2O)[C@](C)(O)C[C@@H](C)C(=O)[C@H](C)[C@@H](O)[C@]1(C)O [Erythromycin] | 99.5% and 99.1% | 97.1 | 101 | 98.2 | 104 | 99.6 | 106 | 103 |
| Oc1ccc(-c2nc(-c3ccc(F)cc3)c(-c3ccncc3)[nH]2)cc1 | 89.5% and 96.2% | 93.5 | 101 | 113 | 97.9 | 97.3 | 99.7 | 106 |
| CCC(=O)NS(=O)(=O)c1ccc(-c2c(-c3ccccc3)noc2C)cc1 [Parecoxib] | 100% and 96.7% | 97.5 | 101 | 108 | 101 | 101 | 88.3 | 99.7 |
| c1ccc(CNc2nc(NCc3ccccc3)c3ccccc3n2)cc1 | 17.4% and 10.9% | 12.4 | 0.92 | 11 | 0.16 | 0.16 | 0.21 | 0.19 |
| Cc1cccc(-c2[nH]c(C(C)(C)C)nc2-c2ccc3c(c2)OCO3)n1 | 63.9% and 60.2% | 47.6 | 61.4 | 63.3 | 84.9 | 83.8 | 52.6 | 50 |
| O=C(O)C=Cc1cccc(O)c1 [3-Hydroxycinnamic acid] | 106% and 93.7% | 97.5 | 86.6 | 97.3 | 87.9 | 93.2 | 91.4 | 94.3 |
| CCC(C)C1OC2(CCC1C)CC1CC(CC=C(C)C(OC3CC(OC)C(OC4CC(OC)C(O)C(C)O4)C(C)O3)C(C)C=CC=C3COC4C(O)C(C)=CC(C(=O)O1)C34O)O2 (stereo unspecified) [Ivermectin] | 24.6% and 35% | 26.9 | 25.9 | 22.9 | 21.3 | 18.4 | 4.65 | 7.41 |
| COc1ncc(-c2ccc3nccc(-c4ccnnc4)c3c2)cc1NS(=O)(=O)c1ccc(F)cc1F | 31.8% and 30.2% | 34.8 | 26.4 | 24.1 | 1.48 | 11.9 | 0.26 | 1.55 |
| C[C@H]1COc2c(N3CCN(C)CC3)c(F)cc3c(=O)c(C(=O)O)cn1c23 [Levofloxacin (Levaquin)] | 95.5% and 83.8% | 87.5 | 90.4 | 101 | 95.2 | 88 | 87.3 | 88.3 |
| CC(C)CCNc1ncccc1C(=O)N1CCN(Cc2ccccc2)CC1 | 103% and 100% | 102 | 93.8 | 105 | 96.9 | 103 | 103 | 105 |
| CC(C)n1ncnc1-c1cn2c(n1)-c1ccc(O[C@@H](C)C(N)=O)cc1OCC2 | 103% and 99.5% | 105 | 48.3 | 46.3 | 50.9 | 62.9 | 18.5 | 34.3 |
| O.O=C([O-])c1ncccc1O.O=C([O-])c1ncccc1[O-].[H+].[O]=[V][OH] [VO-Ohpic trihydrate] | 100% and 92.1% | 95.5 | 106 | 102 | 122 | 110 | 121 | 119 |
| CCS(=O)(=O)Nc1ccc(Oc2ccc(F)cc2F)c(-c2cn(C)c(=O)c3[nH]ccc23)c1 [ABBV-075 (Mivebresib)] | 20.9% and 13.8% | 33.2 | 7.17 | 9.37 | 1.9 | 1.8 | 7.64 | 13.5 |
| CCN(CC)CC(=O)Nc1c(C)cccc1C [Lidocaine (Alphacaine)] | 113% and 102% | 111 | 106 | 108 | 103 | 105 | 101 | 106 |
| CN1CC(=O)N2[C@H](c3ccc4c(c3)OCO4)c3[nH]c4ccccc4c3C[C@@H]2C1=O [Tadalafil (Cialis)] | 101% and 99.7% | 106 | 98.5 | 105 | 97.3 | 99.8 | 103 | 108 |
| COc1c(O)cc2c(c1O)C(=O)c1c(cc(C)c(O)c1OC)C2=O [Aurantio-obtusin] | 87% and 81.9% | 79.3 | 84.5 | 84.3 | 84.5 | 88.9 | 97.9 | 91.5 |
| COC(=O)N(C)c1c(N)nc(-c2nn(Cc3ccccc3F)c3ncccc23)nc1N [Riociguat (BAY 63-2521)] | 89.6% and 89.1% | 82.6 | 85 | 99 | 90.2 | 94 | 96.3 | 108 |
| Cc1ccccc1C(C(=O)NC1CCCCC1)N(C(=O)Cn1ccnc1C)c1cccc(F)c1 (stereo unspecified) | 103% and 101% | 97.1 | 99.2 | 98.6 | 100 | 99.8 | 101 | 105 |

| Compound | cell viability (K562; SRSF2 genotype: SRSF2 P95H/wt) | cell viability (K562; SRSF2 genotype: SRSF2 wt/wt) [%] | cell viability (MARIMO; SRSF2 genotype: SRSF2 P95H/wt) [%] | cell viability (MARIMO; SRSF2 genotype: SRSF2 wt/wt) [%] | cell viability (MOLM14; SRSF2 genotype: SRSF2 P95H/wt) [%] | cell viability (MOLM14; SRSF2 genotype: SRSF2 wt/wt) [%] | cell viability (OCI-AML2; SRSF2 genotype: P95H/wt) [%] | cell viability (OCI-AML2; SRSF2 genotype: wt/wt) [%] |
| --- | --- | --- | --- | --- | --- | --- | --- | --- |
| Cc1nc2ccc(-n3ncc(C(=O)c4cc5ccccc5[nH]4)c3N)cc2[nH]1 | 73.6% and 86.9% | 76.5 | 90.6 | 103 | 41.2 | 47.5 | 42.6 | 43.7 |
| NC(=O)c1ccc(-c2nc(-c3ccccn3)c(-c3ccc4c(c3)OCO4)[nH]2)cc1 | 103% and 105% | 97.9 | 100 | 106 | 102 | 97.9 | 109 | 98.3 |
| CCOC(=O)c1ccc(NC2CCCCC2)c(N)c1 [Ferrostatin-1 (Fer-1)] | 98.7% and 94.8% | 88.4 | 90.6 | 106 | 104 | 102 | 94.3 | 90.4 |
| CC1(C)CC[C@]2(C(=O)O)CC[C@]3(C)C(=CC[C@@H]4[C@@]5(C)C[C@@H](O)[C@H](O)C(C)(C)[C@@H]5CC[C@]43C)[C@@H]2C1 [Maslinic acid] | 84.2% and 80.1% | 84.5 | 91.3 | 108 | 90.7 | 86.9 | 77 | 82.2 |
| COc1ccc([C@@H]2CC(=O)c3c(O)cc(O[C@@H]4O[C@H](CO[C@@H]5O[C@@H](C)[C@H](O)[C@@H](O)[C@H]5O)[C@@H](O)[C@H](O)[C@H]4O)cc3O2)cc1O [Hesperidin] | 105% and 115% | 111 | 107 | 109 | 109 | 113 | 112 | 97.2 |
| C[C@@H]1O[C@@H](OC[C@H]2O[C@@H](Oc3cc(O)c4c(c3)O[C@H](c3ccc(O)c(O)c3)CC4=O)[C@H](O)[C@@H](O)[C@@H]2O)[C@H](O)[C@H](O)[C@H]1O [Eriocitrin] | 110% and 103% | 108 | 105 | 100 | 117 | 110 | 98.4 | 94.6 |
| Cc1c(C(=O)NN2CCCCC2)nn(-c2ccc(Cl)cc2Cl)c1-c1ccc(Cl)cc1 | 81.6% and 88% | 74.5 | 93.7 | 93 | 88.5 | 87 | 91.8 | 90.9 |
| COc1cc(/C=C/C(=O)O[C@H]2CC[C@]34C[C@]35CC[C@]3(C)[C@@H]([C@H](C)CCC=C(C)C)CC[C@@]3(C)[C@@H]5CC[C@H]4C2(C)C)ccc1O [Gamma-Oryzanol] | 96.7% and 93.9% | 97.5 | 98.5 | 107 | 103 | 101 | 97.7 | 107 |
| CCOCCn1c(N2CCCN(C)CC2)nc2ccccc21 [Emedastine] | 100% and 96.7% | 101 | 101 | 107 | 102 | 107 | 114 | 104 |
| Oc1cc2c(cc1O)[C@@H]1c3ccc(O)c(O)c3OC[C@]1(O)C2 [Hematoxylin (Hydroxybrazilin)] | 97% and 94.6% | 94.1 | 95.7 | 98.5 | 99.8 | 99.7 | 101 | 98.4 |
| Clc1ccc2c(N3CCN(CCCN4CCN(c5ccnc6cc(Cl)ccc56)CC4)CC3)ccnc2c1 [Piperaquine phosphate] | 99.4% and 95% | 98.2 | 93.8 | 103 | 85.3 | 102 | 92.7 | 88 |
| Cc1ncc(NC(=O)c2cccc(C(F)(F)F)c2)cc1-c1cnc(OC2CCOCC2)c(N2CCOCC2)c1 | 61.6% and 73.4% | 71.2 | 41.2 | 40.3 | 48.2 | 40.7 | 30.6 | 39 |
| OC(CC1c2ccccc2-c2cncn21)C1CCCCC1 (stereo unspecified) | 85.4% and 94.1% | 97.5 | 80 | 93.1 | 90.6 | 93.5 | 89.8 | 99.7 |
| CC(C)OC(=O)C(C)(C)Oc1ccc(C(=O)c2ccc(Cl)cc2)cc1 [Fenofibrate (Tricor, Trilipix)] | 80.4% and 86.4% | 85.1 | 79.2 | 81.2 | 93.7 | 98.5 | 67.1 | 82.8 |
| COc1ccc2[nH]c([S@@+]([O-])Cc3ncc(C)c(OC)c3C)nc2c1 [NEXIUM (esomeprazole magnesium)] | 101% and 97.4% | 104 | 97 | 107 | 92 | 98.6 | 90.5 | 94.8 |
| Nc1cccc2c1C(=O)N(C1CCC(=O)NC1=O)C2=O (stereo unspecified) [Pomalidomide] | 102% and 96.9% | 88 | 87.4 | 99 | 88.5 | 93.5 | 120 | 121 |
| Cc1cccc(-c2nn3c(c2-c2ccnc4ccc(C(N)=O)cc24)CCC3)n1 | 102% and 98% | 99.2 | 104 | 103 | 99.7 | 96.1 | 108 | 108 |
| CCCc1cc(C)[nH]c(=O)c1CNC(=O)c1cc(-c2ccc(N3CCN(C(C)C)CC3)nc2)cc2c1cnn2C(C)C | 36.5% and 35% | 30.5 | 81.1 | 80 | 49.8 | 60.8 | 4.14 | 31.8 |
| CN1CC[C@@H](NC(=O)Nc2ccc(C#N)cc2)C[C@@H]1c1nc2ccccc2[nH]1 | 98.5% and 104% | 107 | 104 | 109 | 98.8 | 100 | 98.1 | 112 |
| CCc1cccc2c3c([nH]c12)C(CC)(CC(=O)O)OCC3 (stereo unspecified) [Etodolac (Lodine)] | 99.4% and 101% | 92.6 | 89.7 | 96.5 | 93 | 97.8 | 86.8 | 93.7 |
| COC(=O)c1ccc2c(c1)[nH]c1ncnc(NCCCN3CCCCC3)c12 | 78.5% and 68.9% | 73.5 | 49.9 | 49 | 23.7 | 15.7 | 24.2 | 31 |
